# Assay outcomes as filed in PubChem BioAssay.
# HT1080NT lethal = qHTS for induction of synthetic lethality in tumor cells producing 2HG: qHTS for the HT-1080-NT fibrosarcoma cell line; HT-1080-NT fibrosarcoma viability, CellTiter-Glo ATP luminescence, 48 h; Potency, µM (top dose mostly 46.1 µM), most hits filed as cytotoxic; hit rate 1.6% among 360,000; AID 686970, 2013;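 note: NT is the 2HG producing partner of a matched IDH1 knockdown line; nearly all actives have a fitted effect of over 55% in size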
#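 Viability of the 2HG-overproducing fibrosarcoma line after 48 hours of compound exposure at 37 degrees C was determined by luminescence with CellTiter-Glo, and concentration-effect curves were then fitted and categorized.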
# DT40 TDP1 no CPT = qHTS for Inhibitors of human tyrosyl-DNA phosphodiesterase 1 (TDP1): qHTS in cells in absence of CPT; DT40 Tdp1-/- hTDP1 cells, no CPT, ATP luminescence, 48 h; Potency, µM (series often up to 46.2 µM), actives largely listed as inhibitors; hit rate 15% among 420,000; note: nearly all actives have a fitted effect of over 55% in size
#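 DT40 Tdp1-/-;hTDP1 cells, no CPT (DMSO vehicle only), 400 cells/well; compounds pin-transferred; ≥48 hr, 37 °C; CellTiter-Glo 30 min RT dark, luminescence read.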
# KB-3-1 cytotox = qHTS assay for MDR1-selective chemotherapeutics: Primary screen using the parental adenocarcinoma cell KB-3-1; KB-3-1 viability, CellTiter-Glo ATP luminescence, 72 h; Potency, µM (doses to about 46.1 µM), actives largely listed as cytotoxic; hit rate 1.4% among 400,000; AID 1347075, 2019; note: nearly all actives have a fitted effect of over 60% in size
#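 72 h, 37 °C compound treatment of KB-3-1 parental cells; CellTiter-Glo added, 10 min, luminescence read. Data corrected against DMSO-only plates and normalized before curve fitting.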
# KB-V1 cytotox = qHTS assay for MDR1-selective chemotherapeutics: Primary screen using the drug-selected MDR subline cells KB-V1; KB-V1 MDR cells viability, CellTiter-Glo, 72 h; hit rate 3.4% among 400,000; Potency, µM (titrated, usually from 46.1 µM), usual class: cytotoxic; AID 1347076, 2019; note: nearly all actives have a fitted effect of over 60% in size
#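 Readout: CellTiter-Glo luminescence, 10 min after addition. Cells: KB-V1 MDR subline, 72 h at 37 degrees C with compound. Analysis: corrected, normalized data fitted to concentration-effect curves.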
# HT1080 IDH1KD tx = qHTS for induction of synthetic lethality in tumor cells producing 2HG: qHTS for the HT-1080-IDH1KD cell line; HT-1080 IDH1 knockdown viability, ATP luminescence, 48 h; hit rate 2% among 360,000; Potency, µM (titrated, usually from 46.1 µM), hits mostly cytotoxic; AID 686971, 2013
#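 Assay cells: HT-1080 with IDH1 knockdown, 750 per well, RPMI/5% FBS. Exposure: 48 h at 37 °C following 2 h pre-incubation. Read: CellTiter-Glo luminescence; fitted concentration-response, curve class assigned.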
# TDP1 cell CPT = qHTS for Inhibitors of human tyrosyl-DNA phosphodiesterase 1 (TDP1): qHTS in cells in presence of CPT. chicken DT40 Tdp1-/-;hTDP1 cells + 20 nM CPT, ATP luminescence, 48 h. Potency, µM (top dose mostly 46.2 µM), most hits filed as inhibitors. hit rate 12% among 420,000. AID 686979, 2013; note: nearly all actives have a fitted effect of over 55% in size
#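 Chicken DT40 Tdp1-/- cells complemented with human TDP1, 400 cells/well, exposed to compounds plus 20 nM camptothecin for at least 48 h at 37 C; viability read as ATP content by CellTiter-Glo luminescence.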
# Hits are given with their value; – = inactive; ? = inconclusive; · = no result shown; ! = not active in a repeat. Only some compounds are listed: those with a hit (about 19% of all), similar ones and a draw of the others. Calls come from the whole dose curve; as a rule, active = well fitted curve in the direction sought with a large enough effect; inconclusive = small, poorly fitted or top-dose-only effect, or another doubt; inactive = no such curve, though single readings can be large; an effect the other way counts as inactive or inconclusive.
SMILES,HT1080NT lethal,DT40 TDP1 no CPT,KB-3-1 cytotox,KB-V1 cytotox,HT1080 IDH1KD tx,TDP1 cell CPT
Cc1ccc(OCCNC(=O)C2CC(=O)N(Cc3ccccc3)C2)cc1 (centres undefined),–,–,–,–,–,–
O=C1c2cccc3c2[C@H](CCC3)CN1[C@@H]1CN2CCC1CC2,·,15µM,·,·,·,17µM
O=C(COC(=O)c1cc[n+]([O-])cc1)Nc1ccc([N+](=O)[O-])cc1Cl,–,–,–,–,–,–
Cc1cccc(NCc2nc3ccccc3n2Cc2ccccc2)c1,–,?,–,?,?,14.6µM
CC(C)(C)OC(=O)N1CCC(c2c(C(=O)N3CCCCC3)cnn2-c2ccccc2Cl)CC1,·,?,–,–,·,18µM
Cc1ccccc1OCCN1C(=O)C(=O)c2cccc(C)c21,–,0.92µM,–,?,–,1.3µM
Cn1c(=O)c2c(-c3ccccc3)n(-c3cccc(C#N)c3)cc2n(C)c1=O,·,23µM,–,–,·,16µM
Cc1cc(C)c2nc(NC(=O)c3ccc(S(=O)(=O)N4CCC(C)CC4)cc3)sc2c1,·,–,–,–,·,–
CCCCCn1c(=O)[nH]c2cc(C(=O)Nc3cc(OC)cc(OC)c3)ccc2c1=O,·,23µM,–,–,·,13µM
CC(=O)Nc1ccc(C=C(C(C)=O)C(C)=O)cc1,–,?,–,–,–,–
Cc1ccccc1-c1cc2nc(NCc3ccccc3)n(C)c(=O)c2s1,?,?,–,–,–,9.2µM
COc1ccccc1N1CCN(S(=O)(=O)CCNC(=O)Cc2ccc(Cl)cc2)CC1,·,23µM,·,·,·,?
CCC(=O)c1ccccc1OCCSc1nc(C)cc(=O)[nH]1,–,–,–,15µM,–,–
CCN(CC)S(=O)(=O)c1ccc2c(c1)nc(SCC(=O)N1CCOCC1)n2-c1ccccc1OC,–,–,–,–,–,–
CC1(C(=O)NS(=O)(=O)c2cccc(C#N)c2)CCN1C(=O)C1(c2ccccc2)CC1 (centres undefined),–,–,–,–,–,–
CCOC(=O)c1cn(Cc2cccc(Cl)c2)nn1,–,–,–,–,–,–
CN1CCCC(C(=O)Nc2cccc(Cl)c2)CC1 (centres undefined),–,–,–,–,–,–
Cn1cnnc1SCC(=O)Nc1sc2c(c1C#N)CCCCC2,–,?,–,–,–,–
COc1ccc(C(C)=O)cc1COc1nc(C)nc2ccccc12,–,–,–,–,–,–
CCOCCc1nn2c(=O)cc(COC(=O)c3ccccc3NC(=O)c3ccc(C)cc3)nc2s1,·,–,–,–,·,–
COc1cc(NC(=O)c2cc(S(=O)(=O)N3CCCCC3)ccc2N2CCOCC2)cc(OC)c1OC,–,–,–,–,–,–
Cc1ccc(NC(=C(C#N)C#N)c2ccccc2)cc1,–,12µM,–,–,–,?
O=C(C1CC(=O)N(c2ccc3c(c2)OCCO3)C1)N1CCN(S(=O)(=O)c2cccc(F)c2)CC1 (centres undefined),–,?,–,21µM,–,–
Clc1ccc(CN2CCc3nc(N4CCN(c5ccccn5)CC4)ncc3C2)cc1,·,–,–,–,·,–
O=C(Nc1ccccc1Cl)N1CCC2(CC1)Oc1ccccc1C(=O)N2Cc1ccc(F)cc1,·,21µM,–,–,·,?
SMILES,HT1080NT lethal,DT40 TDP1 no CPT,KB-3-1 cytotox,KB-V1 cytotox,HT1080 IDH1KD tx,TDP1 cell CPT
CNc1ccc(-c2cc(OC)ccc2OC)cn1,?,–,–,–,–,–
CCCCN(C)CCNC(=O)c1c2c(nc3ccccc13)C(=O)N(C1CCCCC1)C2,·,–,–,–,·,–
CC(=O)c1cc(-c2ccccc2)n(CCC(=O)NC2CCCCC2)c1C,–,?,–,–,–,?
COc1cc(OC)nc(Nc2nc(C(N)Cc3ccc(C(F)(F)F)cc3)cs2)n1 (centres undefined),18µM,?,?,?,?,?
COc1ccc(/C=N/Nc2nnc(-c3ccccc3)c(=O)[nH]2)cc1,13µM,7.3µM,5.2µM,13µM,13µM,12µM
O=C(CSc1n[nH]c(-c2ccccc2)n1)NCCCc1ccccc1,·,20.6µM,–,–,·,?
C/C(=N\NC(=O)c1cc(C)nc2ccccc12)c1ccc([N+](=O)[O-])cc1,–,–,–,–,–,–
COC(C[C@@H]1O[C@@H]1[C@H](O)[C@H](C)OCc1ccccc1)OC,–,–,–,–,–,–
CC(C)CN(C(=O)C1CCC1)c1c(N)n(Cc2ccccc2)c(=O)[nH]c1=O,–,–,–,–,–,–
O=C(Nc1c2c(nn1-c1ccc([N+](=O)[O-])cc1)CS(=O)(=O)C2)c1ccccc1F,–,–,–,–,–,–
CCOC(=O)C(/C(C)=N/NC(=O)C1CC1c1ccccc1)C(C)C (centres undefined),–,–,–,16.4µM,–,–
O=C(CN1CCN(S(=O)(=O)c2ccccc2)CC1)Nc1cccc(C(F)(F)F)c1,–,?,–,?,–,16µM
CC1CCc2c(sc(NC(=O)c3cc4nc(-c5ccc(Cl)cc5)cc(C(F)(F)F)n4n3)c2C#N)C1 (centres undefined),·,–,–,–,·,–
Cc1cc(C)n2c(SCC(=O)N(CCC#N)c3ccc4c(c3)OCCO4)nnc2n1,–,–,?,–,–,–
CCCCN(CC)CCNC(=O)c1cc2cc3ccc(Cl)cc3nc2o1,–,?,–,–,–,16µM
COc1ccc(CCC(=O)OCC(=O)NC(=O)c2ccc(Cl)cc2)cc1,–,–,–,–,–,–
Cc1ccccc1C1NC(=O)c2ccccc2O1 (centres undefined),–,–,–,–,–,–
NC1=NC(=Nc2cccc(S(N)(=O)=O)c2)c2ccccc21,–,–,–,–,–,–
O=C(Nc1ccccc1)c1nc[nH]c1C(=O)NCCN(CCNC(=O)c1[nH]cnc1C(=O)Nc1ccccc1)CCNC(=O)c1[nH]cnc1C(=O)Nc1ccccc1,?,23µM,?,–,?,?
O=C(CSc1cn(CCNC(=O)c2c(F)cccc2F)c2ccccc12)Nc1ccccc1F,·,21µM,–,?,·,?
Cc1onc(-c2ccccc2)c1C(=O)NC(=S)NNC(=O)c1ccco1,–,16µM,?,?,?,?
Cc1ccc(NS(=O)(=O)c2cccc(C(=O)N3CCN(C(=O)c4ccco4)CC3)c2)cc1,–,?,–,–,–,–
Cc1ccc(S(=O)(=O)N2[C@H](CC(=O)c3ccccc3)OC[C@@H]2C)cc1,–,?,–,?,–,?
CN(C)CC(C(=O)c1ccccc1)c1ccccc1 (centres undefined),–,1.5µM,?,?,13µM,1.2µM
